# From PubChem BioAssay
# In the library only some 1.1% were active in any assay of this set; here they are far more common.
# HTR5A inv ag = counter-screen for OPRM1-OPRD1 inverse agonists: human HTR5A inverse agonism. HTR5A cell line, luminescence. P47898. hit rate 0.083% among 340,000. inhibition, % at 9.3 µM; in the data active = inhibition mostly above about 23%, no sharp cut-off; inactive = mostly below about 18%;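 also: 0% = cells with DMSO and 100% = no-cell wells with DMSO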
# HTR5A ag = activates human HTR5A in OPRM1-OPRD1 agonist counter-screen. HTR5A agonist assay, luminescence, cell-based. hit rate 0.61% among 340,000. activation, % at 9.3 µM. P47898; in the data active = activation mostly above about 9.5%, no sharp cut-off; inactive = mostly below about 7.6%;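 also: 0% = cells with vehicle only and 100% = reference agonist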
# OPRM1-OPRD1 inv = inverse agonist of human OPRM1-OPRD1 heterodimerization | P35372+P41143 | cell-based MOR-DOR heterodimer luminescence, inverse agonism | inhibition, % at 9.3 µM | hit rate 0.21% among 340,000; in the data active = inhibition above about 22%, passing the limit was not always enough;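 also: 0% = cells with DMSO and 100% = wells without cells with DMSO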
# Target sequence (P35372 whole entry, looked up): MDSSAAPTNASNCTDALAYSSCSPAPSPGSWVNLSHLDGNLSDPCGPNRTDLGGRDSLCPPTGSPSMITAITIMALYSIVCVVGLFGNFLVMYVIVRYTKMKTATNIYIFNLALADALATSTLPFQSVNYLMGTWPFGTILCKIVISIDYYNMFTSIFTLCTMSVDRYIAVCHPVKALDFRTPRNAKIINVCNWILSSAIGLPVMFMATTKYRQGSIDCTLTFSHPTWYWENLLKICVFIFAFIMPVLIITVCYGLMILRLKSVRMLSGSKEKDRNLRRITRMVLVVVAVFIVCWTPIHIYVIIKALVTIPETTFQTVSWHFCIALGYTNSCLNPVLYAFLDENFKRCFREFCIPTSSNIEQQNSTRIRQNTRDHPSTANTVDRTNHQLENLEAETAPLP
# Target sequence (P41143 whole entry, looked up): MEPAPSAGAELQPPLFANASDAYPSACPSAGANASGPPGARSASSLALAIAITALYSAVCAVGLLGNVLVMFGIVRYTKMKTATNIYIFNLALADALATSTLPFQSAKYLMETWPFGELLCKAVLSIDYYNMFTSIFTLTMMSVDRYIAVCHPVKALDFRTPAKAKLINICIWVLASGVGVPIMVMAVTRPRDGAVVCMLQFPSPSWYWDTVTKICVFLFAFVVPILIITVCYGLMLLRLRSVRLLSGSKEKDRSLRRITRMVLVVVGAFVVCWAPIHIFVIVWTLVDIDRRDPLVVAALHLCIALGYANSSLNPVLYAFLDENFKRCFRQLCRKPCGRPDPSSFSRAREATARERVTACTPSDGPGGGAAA
# MOR-DOR ag-1 = OPRM1-OPRD1 heterodimerization agonism; activation, % at 9.3 µM; hit rate 0.3% among 340,000; AID 504326; P35372+P41143; cells, luminescence;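 also: 0% = vehicle-treated cells and 100% = reference agonist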
# MOR-DOR ag-2 = opioid heterodimer agonism, HTR5A counter-screen; U2OS counter-screen cells, complementation luminescence, 3 h; hit rate 13% among 800; shares compounds with HTR5A ag; AID 504913; activation, % at 9.3 µM
# HTR5A ag confirm = confirmation of human HTR5A agonists; shares compounds with HTR5A ag; activation, % at 9.3 µM; hit rate 17% among 800; HTR5A agonist cell assay, luminescence; in the data active = activation above about 17%;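 also: 0% = cells with vehicle only and 100% = full reference agonist response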
# Starred values were filed as active, the others as inactive; . = no result shown. Rule as the data show it, unless noted: active = activation above about 18%; inactive = the rest.
SMILES,HTR5A inv ag,HTR5A ag,OPRM1-OPRD1 inv,MOR-DOR ag-1,MOR-DOR ag-2,HTR5A ag confirm
Cc1cccc(C)c1N(CC(=O)NC1CCCCC1)C(=O)c1csnn1,-2,1,-3,1,.,.
O=C(NNC(=S)Nc1ccccc1)c1cccc(Br)c1,-45,18*,24,-4,-1,4
CC(=O)N1c2ccc(S(=O)(=O)N3CCCC(C(=O)NC4CCCC(C)C4C)C3)cc2CC1C (stereo not given),7,-2,18,-3,.,.
COc1ccc2c(c1)/C(=N/OC(=O)c1cccs1)CCC2,-117,22*,-26,4,3,31*
Cc1cccc(NC2=C/C(=N/S(=O)(=O)c3cccs3)c3ccccc3C2=O)c1,-6,2,-56,11,.,.
O=C1CC(c2ccc(F)cc2)Cc2nc(N3CCOCC3)ncc21 (stereo not given),5,1,11,-3,.,.
CN(C)Cc1c(O)ccc2occ(C(=O)c3ccccc3)c12,14,19*,3,-1,1,47*
Nc1c(C(=O)Nc2ccc(S(=O)(=O)N3CCCC3)cc2)sc2nc3ccc(OC(F)(F)F)cc3cc12,-69,15*,-88,16,24*,4
CCOc1ccc(C(=O)Nc2ccc(NC(=O)c3ccco3)c(Cl)c2)cc1Br,-83,19*,-84,16,40*,4
CCN(CC)c1ccc(NC(=S)Nc2ccc(F)cc2)cc1,-7,3,-12,2,.,.
COc1ccccc1C(CNC(=O)c1cccc(S(=O)(=O)Nc2ccc(C)cc2)c1)N1CCCC1 (stereo not given),-93,25*,9,-2,2,34*
CC1=NNC(=O)/C1=C\c1cn(-c2ccccc2)nc1-c1ccc(Cl)cc1,-75,23*,-27,5,-2,-5
CCNC(=S)NNC(=O)CSc1nc2ccccc2[nH]1,31,-2,26,-6,.,.
Cc1ccc(SCCC(=O)Nc2ccccc2C(=O)NC(C)C)cc1,-42,17*,5,-1,3,-2
CCOc1ccccc1N(C)C(=O)c1sc2ncn(CC(=O)N3CCCCC3C)c(=O)c2c1C (stereo not given),-7,12,2,0,.,.
Cn1c(NC(=O)Cc2cccs2)cc(=O)n(C)c1=O,-53,19*,11,-2,1,0
C=CCc1cccc(CNc2ccc(Br)cc2)c1O,-1,3,-38,7,.,.
CSCCC(NS(=O)(=O)c1ccc(C)cc1)C(=O)N1CC=C(c2ccccc2)CC1 (stereo not given),-8,5,2,0,.,.
COc1cc2nc(N3CCN(c4cc(C)ccc4C)CC3)nc(N)c2cc1OC,-65,17*,-79,14,13,6
O=C(N/N=C\c1c(O)ccc2ccccc12)c1ccc(O)cc1,13,6,0,0,.,.
Cn1c(N)nc2nc(CCc3ccccc3)c(=O)[nH]c2c1=O,-26,9,2,0,.,.
Cc1cc(C)c(OCC(=O)NCC(C)(C)N2CCOCC2)c(C)c1,-8,3,7,-1,.,.
OC(CN1CCN(c2cccc(Cl)c2)CC1)c1ccc(F)cc1 (stereo not given),-72,19*,-32,7,7,27*
CCN1CCC(O)(/C=C/c2ccc(C(C)C)cc2)C(C(=O)/C=C/c2ccc(C(C)C)cc2)C1 (stereo not given),-71,18*,-16,3,51*,27*
CCN(CC)CCn1c(O)c(N=O)c2ccccc21,-8,1,1,0,.,.
SMILES,HTR5A inv ag,HTR5A ag,OPRM1-OPRD1 inv,MOR-DOR ag-1,MOR-DOR ag-2,HTR5A ag confirm
Cc1nc2scc(C)n2c(=O)c1S(=O)(=O)N1CCN(c2ccc([N+](=O)[O-])cc2)CC1,-20,6,5,-1,.,.
O=C1CC(c2cccc(Cl)c2)Cc2nc(N3CCN(c4ccccc4)CC3)ncc21 (stereo not given),-42,17*,7,-2,2,2
COc1ccc(OC)c(C=Nc2ccccc2-c2nc3ccccc3[nH]2)c1,25,5,-1,0,.,.
COc1cccc(S(=O)(=O)NCc2ccc(C(=O)Nc3cccc(Cl)c3)cc2)c1,-46,19*,-27,6,-3,-1
CCN1CCN(C(=O)/C=C/c2ccc(C(C)C)cc2)CC1,4,1,8,-2,.,.
Cc1ccc(OCCn2c(C)c(/C=N/n3cnnc3)c3ccccc32)cc1,-31,21*,-1,0,10,-1
COc1ccc(OC)c(C2=NS(=O)(=O)N(C)C(C(=O)Nc3cccc(C(C)=O)c3)=C2)c1,5,3,9,-2,.,.
C/C(=N/NS(=O)(=O)c1ccc(Br)cc1)c1ccc(NC(=O)c2ccc(C)o2)cc1,-38,17*,5,-1,4,-3
COc1ccc(C)c2sc(N(CCN(C)C)C(=O)/C=C/c3cccs3)nc12,-66,16*,-36,7,10,18*
Cn1c(CN2CCCCC2)nc2cc(NC(=O)c3ccc(Cl)cc3)ccc21,-146,39*,-9,2,2,44*
CN1C2CCC1CC(N(CCc1ccccc1)C(=O)c1ccc(Cl)cc1)C2 (stereo not given),-8,2,-11,2,.,.
O=C(NCc1cccnc1)c1ccc(NS(=O)(=O)c2cccc([N+](=O)[O-])c2)cc1,-2,1,9,-2,.,.
O=C(C1=C(O)C(=O)N(CCN2CCOCC2)C1c1ccc(F)cc1)c1cc2ccccc2o1 (stereo not given),-3,1,10,-2,.,.
COc1ccccc1CN(C)C(=O)CSc1nnc(C2CC2)n1C1CC1,-2,1,17,-4,.,.
CCCCOc1ccc(C(=O)N/C(=C\c2cccc([N+](=O)[O-])c2)C(=O)OC(C)C)cc1,8,16*,-21,5,1,2
Cc1cc(NC(=O)CSc2nc(N)c(NC(=O)c3ccco3)c(=O)[nH]2)no1,-14,5,10,-2,.,.
Nc1ncnc2nc(N3CCN(C(=O)c4ccccc4)CC3)[nH]c12,-47,19*,17,-3,0,-1
O=C(NC1CCCCC1)c1cc2ccccc2cc1O,-47,17*,-42,8,3,2
O=C(OCCC12CC3CC(CC(C3)C1)C2)c1ccc(NCc2cc(O)ccc2O)cc1,-58,15*,-14,3,6,6
N/C(=N\OC(=O)c1ccc(Cl)cc1)c1ccccn1,-10,4,-7,1,.,.
O=C(Cc1ccc(Br)cc1)NCCCn1ccnc1,-13,4,11,-2,.,.
Cc1cc2c(=O)n(C)c(SCC(=O)Nc3ccc(F)cc3)nc2s1,-1,0,19,-4,.,.
CC(C)N(C(=O)CN1CCC(c2nc3ccccc3[nH]2)CC1)C(C)C,-4,2,18,-3,.,.
O=Nc1c2cc3ccccc3[nH]c-2c2ccccc12,-30,8,-26,5,.,.
C/C(=N/NS(=O)(=O)c1ccc(C)cc1C)c1ccc2c(c1)OCO2,-48,20*,21,-4,-1,-11
